In PubChem BioAssay (NCI):
About 83,000 compounds went through this panel and 20% of them were active in at least one assay; those are over-represented in the sample as a whole.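 Negative percent growth values reflect cell death: -40 means 40% of the cells present at the start died, and -100 means all died.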 The source made the active and inactive calls. The calls were made as follows: active = growth percent below 10; inactive = the rest.

Legend:
Experiment in all cases: NCI-60 one-dose screen, 48 h (100 = growth as untreated, 0 = no growth, -100 = all killed)
Conditions in all cases: 10 µM unless noted
DU-145 prostate = system: DU-145 prostate
K-562 leukemia = system: K-562 leukemia
MALME-3M melanoma = system: MALME-3M melanoma
MDA-MB-231 breast = system: MDA-MB-231 breast
RXF 393 renal = system: RXF 393 renal
SF-268 CNS = system: SF-268 CNS
SF-539 CNS = system: SF-539 CNS
UACC-257 melanoma = system: UACC-257 melanoma
M14 melanoma = system: M14 melanoma
HCT-15 colon = system: HCT-15 colon
HT29 colon = system: HT29 colon
SNB-75 CNS = system: SNB-75 CNS
SNB-19 CNS = system: SNB-19 CNS
U251 CNS = system: U251 CNS
PC-3 prostate = system: PC-3 prostate
SK-MEL-5 melanoma = system: SK-MEL-5 melanoma
UACC-62 melanoma = system: UACC-62 melanoma
LOX IMVI melanoma = system: LOX IMVI melanoma
SK-MEL-28 melanoma = system: SK-MEL-28 melanoma

Measured: growth

C=CCn1c(SCC(=O)Nc2ccc(C(=O)/C=C/c3ccc(Cl)cc3)cc2)nnc1-c1ccc(Cl)cc1
inactive: DU-145 prostate 100% | K-562 leukemia 72.5% | MALME-3M melanoma 93.2% | MDA-MB-231 breast 86.4% | RXF 393 renal 99.9% | SF-268 CNS 82.7% | SF-539 CNS 99.2% | UACC-257 melanoma 99% | M14 melanoma 95.5% | HCT-15 colon 77.2% | HT29 colon 92.8% | SNB-75 CNS 73.8% | SNB-19 CNS 91.1% | U251 CNS 79.7% | PC-3 prostate 69.9% | SK-MEL-5 melanoma 90.6% | UACC-62 melanoma 71.2% | LOX IMVI melanoma 89.9% | SK-MEL-28 melanoma 104%

CCCc1cc2c(cc1CN(Cc1cc3c(cc1CCC)OCO3)C(=N)OCC)OCO2
inactive: DU-145 prostate 97.6% | K-562 leukemia 63.4% | MALME-3M melanoma 82.8% | MDA-MB-231 breast 77.8% | RXF 393 renal 106% | SF-268 CNS 79.2% | SF-539 CNS 112% | UACC-257 melanoma 83.9% | M14 melanoma 85.9% | HCT-15 colon 94.8% | HT29 colon 52.4% | SNB-75 CNS 95.6% | SNB-19 CNS 94% | U251 CNS 67.3% | PC-3 prostate 59.3% | SK-MEL-5 melanoma 88.8% | UACC-62 melanoma 77.2% | LOX IMVI melanoma 83.6% | SK-MEL-28 melanoma 102%

CCN(CC)Cc1cc(Nc2nc(NC3CCC(N(C)C)CC3)c3ccccc3n2)ccc1OC (configuration not stated)
active: K-562 leukemia 7.54% | UACC-257 melanoma -32.6% | M14 melanoma -10.2%
inactive: DU-145 prostate 98.8% | MALME-3M melanoma 69.1% | MDA-MB-231 breast 39.8% | RXF 393 renal 74.9% | SF-268 CNS 69.8% | SF-539 CNS 73.9% | HCT-15 colon 94.7% | HT29 colon 14.2% | SNB-75 CNS 72.3% | SNB-19 CNS 89.4% | U251 CNS 50.5% | PC-3 prostate 62.6% | SK-MEL-5 melanoma 45.7% | UACC-62 melanoma 98.4% | LOX IMVI melanoma 33.7% | SK-MEL-28 melanoma 20.6%

C#CC[C@@H]1C[C@]2(C)[C@H]3CC[C@@H]4[C@H]5C(C(=C)C)CC[C@]5(C(=O)NCCCCN)CC[C@@]4(C)[C@]3(C)CC[C@H]2C(C)(C)[C@H]1OC(C)=O (some centres not stated)
active: DU-145 prostate -77.8% | K-562 leukemia -9.82% | MDA-MB-231 breast -81.2% | RXF 393 renal -89.2% | SF-539 CNS -82.9% | M14 melanoma -58.5% | HCT-15 colon -66.1% | HT29 colon -61.3% | SNB-75 CNS -97.3% | SNB-19 CNS -56.7% | U251 CNS -86.6% | PC-3 prostate 6.29% | UACC-62 melanoma -36.1% | LOX IMVI melanoma -83.4%
inactive: MALME-3M melanoma 46.6% | SF-268 CNS 91.6% | UACC-257 melanoma 85.9% | SK-MEL-5 melanoma 89.9% | SK-MEL-28 melanoma 67.9%

N#CC1=C(N)Oc2nc[nH]c(=O)c2C1c1cccs1 (configuration not stated)
inactive: DU-145 prostate 107% | K-562 leukemia 104% | MALME-3M melanoma 112% | MDA-MB-231 breast 106% | RXF 393 renal 97.8% | SF-268 CNS 108% | SF-539 CNS 101% | UACC-257 melanoma 98.4% | M14 melanoma 111% | HCT-15 colon 99.8% | HT29 colon 99% | SNB-75 CNS 92.6% | SNB-19 CNS 104% | U251 CNS 96.3% | PC-3 prostate 97.9% | SK-MEL-5 melanoma 102% | UACC-62 melanoma 104% | LOX IMVI melanoma 100% | SK-MEL-28 melanoma 102%

CCN(CC)CCCCCCCNc1cc(OC)cc2c(C)ccnc12
inactive: DU-145 prostate 102% | K-562 leukemia 36.7% | MALME-3M melanoma 103% | MDA-MB-231 breast 54.1% | RXF 393 renal 91.6% | SF-268 CNS 91.1% | SF-539 CNS 91.3% | UACC-257 melanoma 92.6% | M14 melanoma 97.6% | HCT-15 colon 76.8% | HT29 colon 52.5% | SNB-75 CNS 82.9% | SNB-19 CNS 96.3% | U251 CNS 86% | PC-3 prostate 51.4% | SK-MEL-5 melanoma 85.3% | UACC-62 melanoma 91.3% | LOX IMVI melanoma 56.6% | SK-MEL-28 melanoma 105%

Oc1[nH]c2ccccc2c1/C=c1/ccc2c(c1)N=C(c1ccc(C(F)(F)F)cc1)N=2
inactive: DU-145 prostate 63.1% | K-562 leukemia 14.6% | MALME-3M melanoma 74.2% | MDA-MB-231 breast 46.6% | SF-268 CNS 68.7% | SF-539 CNS 67.4% | UACC-257 melanoma 67.4% | M14 melanoma 44.6% | HCT-15 colon 44.5% | HT29 colon 37.9% | SNB-75 CNS 48.7% | SNB-19 CNS 61.6% | U251 CNS 32.5% | PC-3 prostate 32.5% | SK-MEL-5 melanoma 69.9% | UACC-62 melanoma 47.2% | LOX IMVI melanoma 43.4% | SK-MEL-28 melanoma 52.8%
active: RXF 393 renal -37.2%

CCc1oc2ccccc2c1C(=O)c1cc(I)c(O)c(I)c1
inactive: DU-145 prostate 77.8% | K-562 leukemia 25% | MALME-3M melanoma 53% | MDA-MB-231 breast 54.7% | RXF 393 renal 45.3% | SF-268 CNS 53.1% | SF-539 CNS 44% | UACC-257 melanoma 70.7% | M14 melanoma 16.2% | HCT-15 colon 33.2% | HT29 colon 98.5% | SNB-75 CNS 31.9% | SNB-19 CNS 54.2% | U251 CNS 29.1% | PC-3 prostate 74.9% | SK-MEL-5 melanoma 32.2% | UACC-62 melanoma 45.6% | LOX IMVI melanoma 51.4% | SK-MEL-28 melanoma 62.4%
